Drawing on PubChem BioAssay (NCI), this text covers growth for ten molecules.

The panel holds about 83,000 compounds, 20% with a hit somewhere; the sample as a whole holds those more often.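 Each cell line was grown in a 96-well plate and treated with one concentration of compound for 48 hours. Values below 10 were considered active.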 A number with no mark means an inactive call. Active and inactive are the calls of the source.

Holding throughout (assay): NCI-60 one-dose screen, 48 h (100 = growth as untreated, 0 = no growth, -100 = all killed)
Conditions in all cases: 10 µM unless noted

In test [1] the test system is OVCAR-8 ovarian.
Test [2] has as its system OVCAR-5 ovarian.
Test [3] relates to OVCAR-4 ovarian.
Test [4] relates to IGROV1 ovarian.
Test [5] deals with OVCAR-3 ovarian.
For test [6], the system named is HS 578T breast.
Test [7] has as its system T-47D breast.
For test [8], the system named is BT-549 breast.
Test [9] deals with MDA-MB-435 melanoma.
Test [10] relates to SW-620 colon.
The subject of test [11] is MCF7 breast.
Test [12] has as its system HCT-116 colon.
The test system of test [13] is HCC-2998 colon.
The subject of test [14] is KM12 colon.
The test system of test [15] is NCI/ADR-RES ovarian.
The test system of test [16] is SK-OV-3 ovarian.

Consider `CC1SC(c2c(Cl)cccc2Cl)N(NC(=O)c2[nH]c3ccc(F)cc3c2-c2ccccc2)C1=O` (configuration not stated), for which the growth in test [1] is 33.1%; in test [2], 78.3%; in [3] it was -54.7% (active); in test [4] it was -6.28% (active); in test [5], -62.2% (active); in test [6], -8.04% (active). The growth is 2.88% (active) in [7]; 75.7% in test [8]; 61.9% in test [9]; 17% in [10]; 42.3% in [11]; -43.8% (active) in [12]. The growth in [13] is 11.2%; in test [14] it was 46.4%.
Take `Cc1ccc(NC(=O)CSc2nnc3n(Cc4ccccc4)c(=O)c4c(C)c(C(N)=O)sc4n23)cc1`: the growth in test [2] was 75.8%; in test [3], -62.3% (active); in test [4] it was 50.8%; in test [5], 9.55% (active); in test [15], 92.8%; in [7], -19.7% (active). In addition, the growth was 74.3% in test [8]; 31.5% in test [9]; 53.7% in test [10]; 44.8% in test [11]; 9.8% (active) in test [12]; 34.3% in [13]. Besides, in test [14], the growth was 51.2%.
`c1ccc2cc(C[n+]3ccn(CCCCCCCn4cc[n+](Cc5ccc6ccccc6c5)c4)c3)ccc2c1`: the growth in test [2] is 48.2%; in [3], 37.3%; in test [16], 36.1%; in [4], 27.5%; in test [5], 44.4%; in [6], 61.5%. The growth in test [15] is 99.7%; in test [7] it was 23.4%; in test [8], 16.7%; in test [9] it was 32.7%; in test [10], 74.2%; in test [11] it was 35.1%. Further, the growth was 32.7% in [12], 49.3% in test [13] and 28.7% in [14].
Consider `Cc1c(C(N)=O)sc2c1C(=O)N(Cc1ccccc1)C1=NN=C(c3ccc(Cl)cc3)CN12`, for which the growth was 18.1% in [1]; 57.2% in [2]; 48.6% in test [3]; 42.6% in test [4]; 31.5% in test [5]; 78.2% in test [6]. In addition, the growth was 9.99% (active) in [15]; 63.4% in test [7]; 58.2% in test [8]; 66.3% in test [9]; 57.5% in [10]; 37.8% in [11]. Besides, the values for the growth in test [12], in test [13] and in [14] were 18.8%, 40.9% and 42.6%, respectively.
`Cc1nn(-c2ccc(Cl)cc2)c2nc3c(nc12)C(=O)C(=O)c1ccccc1-3`: the growth was 95.9% in test [2]; 48.4% in test [3]; 93.8% in test [16]; 59.1% in test [4]; 2.92% (active) in test [5]; 61.3% in test [6]. The growth was 76.5% in [15]; 67.6% in test [7]; 92.1% in [8]; 97.7% in test [9]; 67.2% in test [10]; 49.7% in test [11]. For the same molecule, the results for the growth in test [12], in [13] and in test [14] were 80.2%, 66.6% and 61.9%, respectively.
In the case of `c1ccc(-c2nn[nH]n2)c(-c2ccc(CN3CCN(c4nsc5ccccc45)CC3)cc2)c1`, the growth was 96.8% in [2]; 85.6% in test [3]; 105% in test [16]; 113% in test [4]; 91.4% in [5]; 105% in [6]. The growth is 92% in test [15]; 68.7% in test [7]; 106% in test [8]; 92.2% in [9]; 88.7% in test [10]; 85.6% in test [11]. Also, the growth in test [12] was 76.9%; in test [14], 101%.
As for `COC(=O)[C@]1(C(C)C)N[C@H](c2cn(-c3ccccc3)nc2-c2ccccc2)[C@@H]2C(=O)N(c3ccc(Cl)cc3)C(=O)[C@@H]21`, the growth in [2] was 101%; in test [3], 117%; in [16], 92.7%; in test [4], 103%; in test [5] it was 89.1%; in test [15], 90.3%. Also, the growth in [7] was 93.6%; in test [8], 86.7%; in [9], 105%; in test [10], 99.4%; in test [11] it was 96.6%; in [12] it was 89.8%. In addition, the growth in test [13] was 109%; in [14], 95.3%.
Take `O=C1Cc2cc(CCN3CCN(CCOCCO)CC3)c(Cl)cc2N1Cc1ccc(-c2ccccc2-c2nn[nH]n2)cc1`: the growth in test [2] was 96.6%; in [3], 89.6%; in test [16], 93.8%; in test [4] it was 107%; in [5], 94.5%; in test [6], 85%. Besides, the growth in test [15] was 90.6%; in test [7], 101%; in test [8], 87.3%; in test [9] it was 92.8%; in test [10], 95.9%; in [11], 87.1%. Further, the growth was 87.8% in [12], 88.5% in test [13] and 85.2% in test [14].
As to `N#CCCN(CCO)c1ccccc1`, the growth in test [1] is 102%; in [2], 108%; in [16], 101%; in test [4], 103%; in test [5], 105%; in test [6] it was 102%. Besides, the growth in test [15] was 112%; in [7] it was 92%; in test [8], 91.7%; in test [10] it was 102%; in [11], 93.6%; in [12] it was 100%. Moreover, the growth in [13] is 129%; in test [14], 110%.
Consider `O=Nc1ccc(O)c(=O)cc1`, for which the growth in test [1] is 43.8%; in test [2] it was 68.1%; in test [16], 108%; in [4], 18.7%; in [6], 107%; in [15] it was 38%. Also, the growth is 18.5% in test [7]; 32.5% in [8]; 32% in [9]; -43% (active) in test [10]; 20.9% in [11]; 2.12% (active) in test [12]. Besides, the growth in test [13] was 97.8%.
